The structures appear in SMILES notation. Where “and” joins values, the source holds several entries; their conditions need not be identical. Identical values can stand only once. Calls of active or inactive are those of the source.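 How the source made its calls, unless noted: active means mean z-score across replicates of 1.96 or higher in either the MELAS or the Rieske mutant cell line; inactive means the rest.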

A short description of test [1]: Wnt pathway potentiators raising nuclear beta-catenin – imaging, WNT3A-conditioned medium, mouse C2C12, NPC library, primary screen (AID 1117326; in the data active means nuclear beta-catenin stimulation mostly above about 4.2%, no sharp cut-off; inactive means mostly below about 10%). The conditions noted are these: stronger effect = higher value.
A short description of test [2]: stimulators of insulin release from INS-1E, primary screen, cell-based, 5 mM glucose, NPC library (AID 1117329;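 active means compound raises insulin release from rat beta cells at 5 mM glucose, no numeric limit stated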). The conditions noted are these: rat INS-1E insulin secretion, at 10 µM, stronger effect = higher value.
Test [3] is described as follows: growth inhibition of GSK3B-pretreated HCT116 cells – cell-based, CellTiter-Glo, 0.2 to 20 µM (AID 1117336;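 active means compounds lowering colon cancer cell viability after pretreatment blocking the GSK3B kinase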). The conditions noted are these: HCT116 viability after GSK3B inhibitor, at 20 µM, stronger effect = higher value. (In general: Cellular ATP, detected with luciferase, serves as a proxy for viable cell number.)
The nature of test [4]: inhibition of endothelial tube formation, primary screen, imaging, VEGF stimulated, CD31 staining, tube area, NPC library (AID 1117340;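 active means compound that reduces growth-factor-driven endothelial tube area in a mixed cell culture, no cutoff stated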). The settings on record: VEGF-stimulated ADSC/ECFC co-culture, at 10 µM, stronger effect = higher value.
Test [5] can be described thus: GLP1 release stimulators, primary, NCI-H716, NPC library (AID 1117341;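 active means compound raises GLP1 secretion from the human gut endocrine cells, with no numeric limit stated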). The settings on record: NCI-H716 cells, at 10 µM, stronger effect = higher value.
Test [6] can be described thus: HCT116 colon cancer cell growth inhibition, primary screen, CellTiter-Glo luminescence, NPC library (AID 1117342;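 active means compounds that lower survival of HCT116 colon cancer cells in the luminescence readout, no numeric limit stated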). The conditions noted are these: at 20 µM (top of the series).
The nature of test [7]: reduced SW480 viability measured with CellTiter-Glo, NPC library, primary (AID 1117343;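 active means compounds that lower viability of the colon cancer cells in the luminescence readout, with no numeric limit stated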). The settings on record: CellTiter-Glo luminescence; at 20 µM (top of the series) unless noted.
The nature of test [8]: NPC library primary testing for decreased DLD-1 cell viability via CellTiter-Glo (AID 1117346;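 active means compounds that lower survival of DLD-1 colon cancer cells in the luminescence readout, no cutoff given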). The conditions noted are these: DLD-1 viability, CellTiter-Glo luminescence; at 20 µM (top of the series).
Test [9] can be described thus: viability loss with induced miR-34 in A549 – imaging, A549 dox-inducible miR-34, nuclei and caspase counts, primary screen (AID 1347080;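 active means compounds whose cell count with miR-34 switched on is under 0.7 times the count with it off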). The settings on record: A549 miR-34 inducible, Hoechst nuclei count, 48 h.
Test [10] in a line: MELAS cybrid and Rieske KO viability enhancers – cell-based, MELAS cybrids, Rieske KO mouse fibroblasts, CellTiter-Glo, primary screen (AID 1508586).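 Further: z relative to plate mean and SD of compound and empty wells.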 The settings on record: low glucose.
A short description of test [11]: galactose survival enhancers in mitochondrial complex I cybrids – cell-based, galactose medium, ATP luminescence, primary screen (AID 1645843;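 active means z-score of at least 1.8 in each of two replicates, scored against plate mean and spread of sample wells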;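 further: positive z means more ATP and so rescue of galactose-driven cybrid death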). The settings on record: complex I mutant cybrid cells, 72 h, stronger effect = higher value.
Test [12] in a line: P. berghei load reduction in hepatocytes – cell-based, HepG2, luciferase luminescence, HepG2 viability, primary screen (AID 624349; in the data active means parasite load remaining mostly below about 12%, no sharp cut-off; inactive means mostly above about 10%;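 further: 100% = mean of DMSO negative control wells on the same plate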). The settings on record: P. berghei liver stage in HepG2, luciferase luminescence, concentration not given here; parasite load remaining: stronger effect = lower value; viability: measured here: HepG2 viability without parasites.
Test [13] addresses NAD(+) hydrolase SARM1 (Homo sapiens) (UniProt Q6SZW1). Put plainly: blocking NAD cleavage by SARM1 SAM-TIR – cell lysate, NAD-Glo luminescence (AID 1508614;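 active means compound whose remaining NAD level is above about 45 nM, limit read from the data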). The settings on record: SAM-TIR HEK293T lysate NADase, at 1 µM, stronger effect = higher value.
For test [14], the target named is Mitogen-activated protein kinase 7 (Homo sapiens) (UniProt Q13164). Put plainly: Gal4-ERK5 driven luciferase induction – cell-based, HTS, primary screen (AID 1508626;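 active means luciferase signal above three times the same-plate solvent-only control wells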;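 further: luciferase driven by Gal4-ERK5 fusion binding five Gal4 sites before minimal TATA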). The settings on record: HeLa Gal4-ERK5 transactivation, 18 h, at 5 µM, stronger effect = higher value.
Where [15] appears, read: stronger effect = lower value, cell number ratio, induced over uninduced.
The mark [16] stands for this setting: measured here: relative caspase fold change +Dox/-Dox.
Setting [17] is: measured here: total cells with miR-34 induction, stronger effect = lower value.
Setting [18] is: measured here: total cells without miR-34 induction.
[19] abbreviates: MELAS cybrid survival, CellTiter-Glo 48 h, stronger effect = higher value.
Setting [20] is: Rieske KO mouse fibroblast survival, CellTiter-Glo 72 h.

Sequence of NAD(+) hydrolase SARM1 (Homo sapiens) (Q6SZW1 whole entry, looked up, the tested form may be a part): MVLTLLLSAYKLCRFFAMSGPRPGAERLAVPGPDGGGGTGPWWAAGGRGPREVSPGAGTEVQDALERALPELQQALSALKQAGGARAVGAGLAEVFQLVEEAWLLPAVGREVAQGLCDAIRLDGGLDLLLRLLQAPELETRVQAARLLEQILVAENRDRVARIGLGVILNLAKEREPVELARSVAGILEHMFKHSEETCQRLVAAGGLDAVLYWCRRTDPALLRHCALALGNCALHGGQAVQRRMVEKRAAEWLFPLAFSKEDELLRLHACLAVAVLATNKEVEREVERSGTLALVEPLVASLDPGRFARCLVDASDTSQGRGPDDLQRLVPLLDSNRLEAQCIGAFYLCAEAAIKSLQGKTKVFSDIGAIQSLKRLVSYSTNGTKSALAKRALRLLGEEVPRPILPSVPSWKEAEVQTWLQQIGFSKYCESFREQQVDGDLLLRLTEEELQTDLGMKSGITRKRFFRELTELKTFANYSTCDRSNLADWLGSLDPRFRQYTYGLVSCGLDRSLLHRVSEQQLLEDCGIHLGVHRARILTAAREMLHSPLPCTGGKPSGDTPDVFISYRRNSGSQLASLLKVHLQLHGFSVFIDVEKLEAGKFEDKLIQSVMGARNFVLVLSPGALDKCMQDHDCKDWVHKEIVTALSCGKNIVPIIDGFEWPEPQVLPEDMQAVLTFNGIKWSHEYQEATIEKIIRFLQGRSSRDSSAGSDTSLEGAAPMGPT
Sequence of Mitogen-activated protein kinase 7 (Homo sapiens) (Q13164 whole entry, looked up, the tested form may be a part): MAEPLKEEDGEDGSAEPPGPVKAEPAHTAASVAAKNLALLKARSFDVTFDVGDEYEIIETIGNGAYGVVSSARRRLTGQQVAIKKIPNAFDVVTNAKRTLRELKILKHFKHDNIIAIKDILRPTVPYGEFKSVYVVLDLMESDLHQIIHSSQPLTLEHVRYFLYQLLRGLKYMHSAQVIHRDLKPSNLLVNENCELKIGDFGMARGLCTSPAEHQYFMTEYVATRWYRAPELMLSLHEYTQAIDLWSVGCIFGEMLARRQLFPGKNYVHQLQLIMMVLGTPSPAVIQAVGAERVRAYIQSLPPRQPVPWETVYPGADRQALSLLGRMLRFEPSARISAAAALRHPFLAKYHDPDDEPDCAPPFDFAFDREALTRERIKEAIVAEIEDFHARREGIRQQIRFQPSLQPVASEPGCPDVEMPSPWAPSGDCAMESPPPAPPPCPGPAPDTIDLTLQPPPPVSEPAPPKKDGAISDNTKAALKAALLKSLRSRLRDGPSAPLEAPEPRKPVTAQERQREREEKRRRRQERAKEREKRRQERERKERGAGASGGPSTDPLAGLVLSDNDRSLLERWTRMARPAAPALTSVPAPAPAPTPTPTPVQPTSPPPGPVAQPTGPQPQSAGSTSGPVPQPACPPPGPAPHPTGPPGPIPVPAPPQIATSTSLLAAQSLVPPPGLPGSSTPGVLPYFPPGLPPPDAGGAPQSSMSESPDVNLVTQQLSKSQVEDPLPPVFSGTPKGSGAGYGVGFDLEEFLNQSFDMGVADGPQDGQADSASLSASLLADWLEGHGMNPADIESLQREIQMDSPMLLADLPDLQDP

As for `O=C(NCC1CN(c2ccc(N3CCOCC3=O)cc2)C(=O)O1)c1ccc(Cl)s1` (stereo not given), the nuclear beta-catenin stimulation was 1.8% (inactive) in test [1] (at 10 µM) and -0.7% in test [1] (stimulation, at 2 µM). For the same molecule, the insulin secretion stimulation in test [2] is 0.5% (inactive). Besides, the viability decrease in [3] was 55.9% (active). In test [4], the tube area decrease is -0.6% (inactive). Further, in [5], the GLP1 secretion stimulation is -0.6% (inactive). For the same molecule, in [6], the inhibition of viability was 51.2% (active). For the same molecule, the figures for the viability decrease (inhibition) in test [7] and in test [8] were -16% (inactive) and 9.9% (inactive), respectively. The figures for the fold change in [9] (setting [15]) and in test [9] (setting [16]) were 0.99 (inactive) and 0.417, respectively. Moreover, the cell count was found to be 7630 in [9] (setting [17]) and 7700 in [9] (setting [18]). In addition, the z-score is -0.316 (inactive) in [10] (setting [19]) and -0.0771 in test [10] (setting [20]).

Turning to `CCCC(=O)OCOC(=O)C1=C(C)NC(C)=C(C(=O)OC)C1c1cccc(Cl)c1Cl` (stereo not given), the nuclear beta-catenin stimulation is 15.7% (inactive) in [1] (at 10 µM) and 12.3% in test [1] (stimulation, at 2 µM). Moreover, in test [2], the insulin secretion stimulation was 3.9% (inactive). Further, in [3], the viability decrease is -9.1% (inactive). Further, the tube area decrease in test [4] is -4.1% (inactive). Also, the GLP1 secretion stimulation in test [5] was 5.1% (inactive). For the same molecule, in test [6], the inhibition of viability is 25.4% (inactive). Besides, the viability decrease (inhibition) in [7] was 6.5% (inactive); in test [8], 14.3% (inactive). The fold change in [9] (setting [15]) was 0.959 (inactive) and 0.978 (inactive); in test [9] (setting [16]) it was 0.415 and 0.463. The cell count in [9] (setting [17]) is 8260 and 7700; in test [9] (setting [18]), 8610 and 7870. The z-score is 0.611 (inactive) and -0.319 (inactive) in [10] (setting [19]); -0.278 and 0.00408 in test [10] (setting [20]); -1.31 (inactive) in test [11].

In general, viability refers to a per cent measure of how many cells are alive, often set against a control. For `COc1ccccc1O`, in test [12], the parasite load remaining is 50.2% (inactive). In [12], the viability was 93.5%. Moreover, the nuclear beta-catenin stimulation in test [1] (at 10 µM) is -1.7% (inactive); in [1] (stimulation, at 2 µM), 2.4%. Further, the insulin secretion stimulation in test [2] is 2.9% (inactive). The viability decrease in test [3] was -10.4% (inactive). Besides, in test [4], the tube area decrease is -0.8% (inactive). In test [5], the GLP1 secretion stimulation was -3.6% (inactive). For the same molecule, the inhibition of viability in [6] is 3% (inactive). The viability decrease (inhibition) is 1.3% (inactive) in [7] and -5.1% (inactive) in [8]. The fold change is 0.954 (inactive) in [9] (setting [15]) and 1.02 in test [9] (setting [16]). In addition, the cell count in test [9] (setting [17]) is 10200; in test [9] (setting [18]) it was 10700. For the same molecule, the z-score in test [10] (setting [19]) is 0.215 (inactive) and 0.0947 (inactive); in [10] (setting [20]) it was -0.0355 and -0.379; in test [11], 0.615 (inactive). The remaining NAD in test [13] was 10 nM (inactive).

In the case of `C=C1C[C@H]2[C@@H]3C=C(C)C4=CC(=O)CC[C@]4(C)[C@H]3CC[C@]2(C)[C@@]1(OC(C)=O)C(C)=O`, the parasite load remaining in test [12] was 14.5% (inactive). In addition, in test [12], the viability turned out to be 66%. Also, the nuclear beta-catenin stimulation is -0.2% (inactive) in test [1] (at 10 µM) and 0.8% in test [1] (stimulation, at 2 µM). Further, the insulin secretion stimulation in test [2] is 0.5% (inactive). In test [3], the viability decrease is 37.4% (inactive). The tube area decrease in [4] was -17.7% (inactive). Also, the GLP1 secretion stimulation in [5] was -1.4% (inactive). The inhibition of viability in test [6] is 62% (active). Also, the viability decrease (inhibition) in test [7] is 61.1% (active); in test [8], 53.6% (active). Besides, the fold change is 0.868 (inactive) in test [9] (setting [15]) and 1.42 in test [9] (setting [16]). For the same molecule, the figures for the cell count in test [9] (setting [17]) and in [9] (setting [18]) were 5790 and 6660, respectively. Moreover, the z-score is 0.533 (inactive) and 0.334 (inactive) in test [10] (setting [19]); 0.392 and 1.14 in [10] (setting [20]); -0.29 (inactive) in test [11]. Moreover, the remaining NAD in test [13] was 15 nM (inactive). In addition, the luciferase signal in test [14] was 64 AU (inactive).

In the case of `COc1cc(C)c(C=CC(C)=CC=CC(C)=CC(=O)O)c(C)c1C`, the nuclear beta-catenin stimulation in test [1] (at 10 µM) is 1% (inactive); in test [1] (stimulation, at 2 µM), 1.9%. The insulin secretion stimulation in test [2] was 2.8% (inactive). In test [3], the viability decrease is 61.5% (active). Besides, the tube area decrease in [4] was 45.4% (active). Also, the GLP1 secretion stimulation in test [5] was -3.9% (inactive). Besides, in [6], the inhibition of viability was 52.1% (active). The viability decrease (inhibition) in test [7] was 70.9% (active); in test [8] it was 78.6% (active). Also, the figures for the fold change in [9] (setting [15]) and in [9] (setting [16]) were 0.847 (inactive) and 1.06, respectively. For the same molecule, the cell count in test [9] (setting [17]) came out at 6840; in test [9] (setting [18]) it was 8080. Besides, the results for the z-score in [10] (setting [19]) and in test [10] (setting [20]) were -0.108 (inactive) and 0.793, respectively.

Values taken from PubChem BioAssay.
